# Results published in PMC7862700, “An all-to-all approach to the identification of sequence-specific readers for epigenetic DNA modifications on cytosine”.
# How the values were obtained:
# Experiment in all cases: DAPPL (digital affinity profiling via proximity ligation, sequencing); 10 mM Tris-HCl pH 7.5, 50 mM NaCl, 1 mM DTT, 4% glycerol, room temperature, 30 min; GST-TFs on glutathione beads, 16-mer random dsDNA library, 0.1% formaldehyde crosslink after washing; high values mean tight binding
# FEV = target: T1, FEV (Homo sapiens, UniProt Q99581 1-238); settings: protein: recombinant; tags: N-terminal GST; dsDNA, one strand shown
# T1 sequence: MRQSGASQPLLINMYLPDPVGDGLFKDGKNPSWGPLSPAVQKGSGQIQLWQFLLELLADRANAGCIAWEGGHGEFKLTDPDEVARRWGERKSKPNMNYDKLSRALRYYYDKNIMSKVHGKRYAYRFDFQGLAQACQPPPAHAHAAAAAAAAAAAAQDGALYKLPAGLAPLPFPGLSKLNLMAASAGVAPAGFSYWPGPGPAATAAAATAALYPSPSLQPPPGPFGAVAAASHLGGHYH
# Summary of the method: (§1)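 Pools of DNA-barcoded human transcription factors, expressed in yeast as GST fusions on glutathione beads and combined with a tag-only sample, were incubated with 200 nmole of a 16-mer random double-stranded DNA library. Incubation took 30 min at room temperature in Tris/NaCl/DTT/glycerol buffer and was followed by washing, 0.1% formaldehyde crosslinking, proximity ligation (BsaI/T4 ligase, 1 h, 37 °C), PCR amplification and sequencing on an Illumina NextSeq500. Binding signal is the ratio of a hexamer's read frequency for a factor to its frequency for the tag-only sample.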
# ETV5 = ETV5 (Homo sapiens, UniProt P41161 1-510); settings: protein: recombinant; tags: N-terminal GST; dsDNA, one strand shown
# Summary of the method: as §1
# HSF1 = HSF1 (Homo sapiens, UniProt Q00613 1-529); settings: protein: recombinant; tags: N-terminal GST; chain copies: 3; dsDNA, one strand shown
# Summary of the method: as §1
# SPIC = target: T2, SPIC (Homo sapiens, UniProt Q8N5J4 1-248); settings: protein: recombinant; tags: N-terminal GST; dsDNA, one strand shown
# T2 sequence: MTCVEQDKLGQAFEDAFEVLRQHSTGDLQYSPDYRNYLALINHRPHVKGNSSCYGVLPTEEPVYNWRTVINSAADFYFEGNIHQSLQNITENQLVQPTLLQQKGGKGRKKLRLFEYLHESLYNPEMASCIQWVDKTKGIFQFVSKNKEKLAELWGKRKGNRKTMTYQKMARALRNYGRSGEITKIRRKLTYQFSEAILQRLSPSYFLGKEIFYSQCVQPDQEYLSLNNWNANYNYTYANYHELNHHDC
# Summary of the method: as §1
# ELF4 = ELF4 (Homo sapiens, UniProt Q99607 1-663); settings: protein: recombinant; tags: N-terminal GST; dsDNA, one strand shown
# Summary of the method: as §1
# ELK4 = target: T3, ELK4 (Homo sapiens, UniProt P28324-2 1-405); settings: protein: recombinant; tags: N-terminal GST; dsDNA, one strand shown
# T3 sequence: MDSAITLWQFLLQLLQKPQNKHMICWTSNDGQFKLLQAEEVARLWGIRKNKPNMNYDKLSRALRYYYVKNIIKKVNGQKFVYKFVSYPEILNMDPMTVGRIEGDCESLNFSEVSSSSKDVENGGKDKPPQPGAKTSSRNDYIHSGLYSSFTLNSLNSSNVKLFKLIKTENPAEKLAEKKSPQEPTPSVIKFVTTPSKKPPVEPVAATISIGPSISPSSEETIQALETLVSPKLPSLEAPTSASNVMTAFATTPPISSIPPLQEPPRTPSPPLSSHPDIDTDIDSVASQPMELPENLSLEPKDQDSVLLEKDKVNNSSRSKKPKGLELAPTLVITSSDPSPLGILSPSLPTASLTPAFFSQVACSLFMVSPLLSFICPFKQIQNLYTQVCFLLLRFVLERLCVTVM
# Summary of the method: as §1
# ETV2 = target: T4, ETV2 (Homo sapiens, UniProt O00321 1-342); settings: protein: recombinant; tags: N-terminal GST; dsDNA, one strand shown
# T4 sequence: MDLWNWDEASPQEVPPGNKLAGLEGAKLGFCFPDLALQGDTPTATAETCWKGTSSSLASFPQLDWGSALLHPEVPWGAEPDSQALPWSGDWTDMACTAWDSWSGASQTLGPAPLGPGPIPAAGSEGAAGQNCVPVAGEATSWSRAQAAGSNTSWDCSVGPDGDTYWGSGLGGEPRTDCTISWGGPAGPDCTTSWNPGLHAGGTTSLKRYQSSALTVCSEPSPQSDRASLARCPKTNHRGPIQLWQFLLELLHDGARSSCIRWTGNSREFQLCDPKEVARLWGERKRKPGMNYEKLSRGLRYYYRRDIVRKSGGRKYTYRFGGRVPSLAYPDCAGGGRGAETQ
# Summary of the method: as §1
# ELF3 = target: T5, ELF3 (Homo sapiens, UniProt P78545 1-371); settings: protein: recombinant; tags: N-terminal GST; dsDNA, one strand shown
# T5 sequence: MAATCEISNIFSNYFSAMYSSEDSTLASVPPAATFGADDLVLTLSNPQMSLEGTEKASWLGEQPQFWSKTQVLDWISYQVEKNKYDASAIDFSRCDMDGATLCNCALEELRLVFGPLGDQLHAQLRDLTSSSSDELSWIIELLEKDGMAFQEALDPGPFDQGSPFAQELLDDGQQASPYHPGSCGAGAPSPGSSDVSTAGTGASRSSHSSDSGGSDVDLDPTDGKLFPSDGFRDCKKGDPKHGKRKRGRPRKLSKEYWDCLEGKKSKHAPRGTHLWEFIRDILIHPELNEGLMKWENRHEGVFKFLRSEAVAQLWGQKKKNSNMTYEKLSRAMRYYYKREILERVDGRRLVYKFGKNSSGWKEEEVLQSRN
# Summary of the method: as §1
# CRX = CRX (Homo sapiens, UniProt O43186 1-299); settings: protein: recombinant; tags: N-terminal GST; dsDNA, one strand shown
# Summary of the method: as §1
# ETV1 = ETV1 (Homo sapiens, UniProt P50549 1-477); settings: protein: recombinant; tags: N-terminal GST; dsDNA, one strand shown
# Summary of the method: as §1
# ERF = target: T6, ERF (Homo sapiens, UniProt P50548 1-548); settings: protein: recombinant; tags: N-terminal GST; dsDNA, one strand shown
# T6 sequence: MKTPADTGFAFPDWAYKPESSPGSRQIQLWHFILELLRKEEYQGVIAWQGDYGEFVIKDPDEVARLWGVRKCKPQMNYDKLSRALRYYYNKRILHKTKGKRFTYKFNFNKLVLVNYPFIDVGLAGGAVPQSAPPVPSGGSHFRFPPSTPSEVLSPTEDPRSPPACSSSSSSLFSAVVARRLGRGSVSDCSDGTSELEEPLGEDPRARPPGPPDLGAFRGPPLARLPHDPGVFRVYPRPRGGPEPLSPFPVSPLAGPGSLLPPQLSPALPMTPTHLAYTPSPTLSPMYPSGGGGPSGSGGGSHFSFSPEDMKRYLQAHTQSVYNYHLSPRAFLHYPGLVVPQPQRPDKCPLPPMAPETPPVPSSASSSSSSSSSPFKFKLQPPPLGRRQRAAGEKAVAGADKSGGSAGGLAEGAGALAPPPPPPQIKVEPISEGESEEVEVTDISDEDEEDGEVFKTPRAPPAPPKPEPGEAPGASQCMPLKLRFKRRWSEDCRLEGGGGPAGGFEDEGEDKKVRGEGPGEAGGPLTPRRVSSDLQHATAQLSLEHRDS
# Summary of the method: as §1
# ETV3L = target: T7, ETV3L (Homo sapiens, UniProt Q6ZN32 1-361); settings: protein: recombinant; tags: N-terminal GST; dsDNA, one strand shown
# T7 sequence: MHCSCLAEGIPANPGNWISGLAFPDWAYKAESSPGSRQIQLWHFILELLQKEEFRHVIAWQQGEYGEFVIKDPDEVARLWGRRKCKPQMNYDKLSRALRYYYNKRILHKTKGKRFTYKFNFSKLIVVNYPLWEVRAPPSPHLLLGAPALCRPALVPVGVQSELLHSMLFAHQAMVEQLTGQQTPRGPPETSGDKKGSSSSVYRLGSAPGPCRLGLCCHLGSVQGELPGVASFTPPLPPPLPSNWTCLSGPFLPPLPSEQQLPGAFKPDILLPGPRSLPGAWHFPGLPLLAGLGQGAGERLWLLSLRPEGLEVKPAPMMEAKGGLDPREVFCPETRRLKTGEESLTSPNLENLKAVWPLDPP
# Summary of the method: as §1
# ETS2 = target: T8, ETS2 (Homo sapiens, UniProt P15036 1-469); settings: protein: recombinant; tags: N-terminal GST; dsDNA, one strand shown
# T8 sequence: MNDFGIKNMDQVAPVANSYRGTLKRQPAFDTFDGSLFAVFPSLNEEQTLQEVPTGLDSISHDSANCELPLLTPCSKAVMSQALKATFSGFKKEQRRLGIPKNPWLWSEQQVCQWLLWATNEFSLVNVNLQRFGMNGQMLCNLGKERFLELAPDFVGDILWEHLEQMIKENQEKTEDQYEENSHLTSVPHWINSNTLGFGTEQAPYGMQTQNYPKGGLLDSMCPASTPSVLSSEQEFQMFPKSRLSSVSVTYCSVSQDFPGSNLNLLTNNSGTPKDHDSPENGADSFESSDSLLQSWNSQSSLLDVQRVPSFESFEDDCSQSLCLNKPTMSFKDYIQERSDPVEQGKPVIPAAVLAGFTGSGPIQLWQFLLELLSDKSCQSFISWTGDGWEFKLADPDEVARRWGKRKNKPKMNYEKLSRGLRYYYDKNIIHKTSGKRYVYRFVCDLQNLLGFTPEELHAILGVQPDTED
# Summary of the method: as §1
# SPDEF = target: T9, SPDEF (Homo sapiens, UniProt O95238 1-335); settings: protein: recombinant; tags: N-terminal GST; dsDNA, one strand shown
# T9 sequence: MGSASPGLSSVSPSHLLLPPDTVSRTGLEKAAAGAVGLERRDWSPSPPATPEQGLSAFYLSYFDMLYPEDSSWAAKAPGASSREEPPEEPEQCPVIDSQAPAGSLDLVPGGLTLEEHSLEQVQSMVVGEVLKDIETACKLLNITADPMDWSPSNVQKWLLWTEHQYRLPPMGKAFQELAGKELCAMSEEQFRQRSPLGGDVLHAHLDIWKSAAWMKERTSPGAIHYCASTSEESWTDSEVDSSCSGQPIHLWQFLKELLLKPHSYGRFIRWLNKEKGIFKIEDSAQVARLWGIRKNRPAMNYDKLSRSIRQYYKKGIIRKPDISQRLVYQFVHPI
# Summary of the method: as §1
# ETV7 = target: T10, ETV7 (Homo sapiens, UniProt Q9Y603 1-341); settings: protein: recombinant; tags: N-terminal GST; dsDNA, one strand shown
# T10 sequence: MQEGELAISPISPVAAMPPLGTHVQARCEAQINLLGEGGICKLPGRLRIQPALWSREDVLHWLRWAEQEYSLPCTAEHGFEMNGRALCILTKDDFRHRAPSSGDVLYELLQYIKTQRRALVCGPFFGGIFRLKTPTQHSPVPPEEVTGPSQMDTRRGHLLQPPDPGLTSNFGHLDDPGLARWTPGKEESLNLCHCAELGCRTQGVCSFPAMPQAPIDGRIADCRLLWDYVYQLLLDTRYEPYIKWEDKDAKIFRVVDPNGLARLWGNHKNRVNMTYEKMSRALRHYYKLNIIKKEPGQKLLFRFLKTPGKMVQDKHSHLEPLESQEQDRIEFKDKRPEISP
# Summary of the method: as §1
# ELF5 = target: T11, ELF5 (Homo sapiens, UniProt Q9UKW6-2 1-255); settings: protein: recombinant; tags: N-terminal GST; dsDNA, one strand shown
# T11 sequence: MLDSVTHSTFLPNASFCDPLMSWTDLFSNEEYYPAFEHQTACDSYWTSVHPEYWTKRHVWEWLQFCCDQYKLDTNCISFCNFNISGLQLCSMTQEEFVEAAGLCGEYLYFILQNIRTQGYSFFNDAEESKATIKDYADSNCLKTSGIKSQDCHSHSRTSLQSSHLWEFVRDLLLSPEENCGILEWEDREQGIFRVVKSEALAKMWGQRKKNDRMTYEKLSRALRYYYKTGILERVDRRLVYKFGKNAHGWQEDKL
# Summary of the method: as §1
# ETV3 = target: T12, ETV3 (Homo sapiens, UniProt P41162-2 1-143); settings: protein: recombinant; tags: N-terminal GST; dsDNA, one strand shown
# T12 sequence: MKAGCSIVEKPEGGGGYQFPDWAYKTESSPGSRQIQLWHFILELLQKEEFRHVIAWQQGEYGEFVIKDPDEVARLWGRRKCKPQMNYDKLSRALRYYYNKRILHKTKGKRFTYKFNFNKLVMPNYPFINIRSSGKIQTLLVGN
# Summary of the method: as §1
# ETV6 = ETV6 (Homo sapiens, UniProt P41212 1-452); settings: protein: recombinant; tags: N-terminal GST; dsDNA, one strand shown
# Summary of the method: as §1
# ETV1, sequence (P50549 whole entry): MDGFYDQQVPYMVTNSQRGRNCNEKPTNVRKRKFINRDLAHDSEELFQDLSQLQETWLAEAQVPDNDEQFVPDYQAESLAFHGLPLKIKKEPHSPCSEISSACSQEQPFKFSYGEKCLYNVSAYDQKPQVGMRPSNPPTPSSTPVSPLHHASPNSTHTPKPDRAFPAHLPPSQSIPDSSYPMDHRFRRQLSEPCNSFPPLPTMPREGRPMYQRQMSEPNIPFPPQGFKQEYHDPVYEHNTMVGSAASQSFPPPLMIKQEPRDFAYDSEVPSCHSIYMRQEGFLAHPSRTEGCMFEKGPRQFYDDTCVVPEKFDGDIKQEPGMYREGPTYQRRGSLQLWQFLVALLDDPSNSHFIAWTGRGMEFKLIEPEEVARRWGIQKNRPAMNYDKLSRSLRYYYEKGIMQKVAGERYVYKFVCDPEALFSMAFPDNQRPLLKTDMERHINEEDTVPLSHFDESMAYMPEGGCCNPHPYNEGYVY
# ELF4, sequence (Q99607 whole entry): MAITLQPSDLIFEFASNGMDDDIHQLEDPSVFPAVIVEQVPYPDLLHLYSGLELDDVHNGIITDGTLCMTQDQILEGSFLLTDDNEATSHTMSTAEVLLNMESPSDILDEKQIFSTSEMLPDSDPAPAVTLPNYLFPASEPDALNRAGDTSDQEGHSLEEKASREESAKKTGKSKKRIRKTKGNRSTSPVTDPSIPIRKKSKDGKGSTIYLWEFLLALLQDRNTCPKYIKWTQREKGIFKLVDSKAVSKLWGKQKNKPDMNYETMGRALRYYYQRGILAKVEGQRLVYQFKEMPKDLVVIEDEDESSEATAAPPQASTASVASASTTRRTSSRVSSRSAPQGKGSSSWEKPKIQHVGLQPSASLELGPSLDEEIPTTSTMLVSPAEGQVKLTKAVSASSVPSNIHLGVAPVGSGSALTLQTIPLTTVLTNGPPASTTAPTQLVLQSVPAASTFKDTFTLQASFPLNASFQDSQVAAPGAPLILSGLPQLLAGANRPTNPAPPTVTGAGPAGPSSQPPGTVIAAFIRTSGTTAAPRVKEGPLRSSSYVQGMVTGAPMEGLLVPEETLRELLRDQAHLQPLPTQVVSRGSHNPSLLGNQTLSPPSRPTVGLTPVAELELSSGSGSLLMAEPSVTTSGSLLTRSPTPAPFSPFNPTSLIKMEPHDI
# ETV6, sequence (P41212 whole entry): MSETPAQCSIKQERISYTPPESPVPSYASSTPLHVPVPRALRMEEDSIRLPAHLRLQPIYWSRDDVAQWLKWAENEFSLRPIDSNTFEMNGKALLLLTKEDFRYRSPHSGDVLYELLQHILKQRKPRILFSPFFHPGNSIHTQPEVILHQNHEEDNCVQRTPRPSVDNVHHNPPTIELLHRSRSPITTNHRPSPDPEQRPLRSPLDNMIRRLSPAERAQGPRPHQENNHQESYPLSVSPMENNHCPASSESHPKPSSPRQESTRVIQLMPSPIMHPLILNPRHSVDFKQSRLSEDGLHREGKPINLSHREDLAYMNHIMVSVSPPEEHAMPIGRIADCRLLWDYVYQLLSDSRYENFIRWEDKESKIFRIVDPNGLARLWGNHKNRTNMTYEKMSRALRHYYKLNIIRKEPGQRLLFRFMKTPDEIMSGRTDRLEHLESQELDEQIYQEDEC
# HSF1, sequence (Q00613 whole entry): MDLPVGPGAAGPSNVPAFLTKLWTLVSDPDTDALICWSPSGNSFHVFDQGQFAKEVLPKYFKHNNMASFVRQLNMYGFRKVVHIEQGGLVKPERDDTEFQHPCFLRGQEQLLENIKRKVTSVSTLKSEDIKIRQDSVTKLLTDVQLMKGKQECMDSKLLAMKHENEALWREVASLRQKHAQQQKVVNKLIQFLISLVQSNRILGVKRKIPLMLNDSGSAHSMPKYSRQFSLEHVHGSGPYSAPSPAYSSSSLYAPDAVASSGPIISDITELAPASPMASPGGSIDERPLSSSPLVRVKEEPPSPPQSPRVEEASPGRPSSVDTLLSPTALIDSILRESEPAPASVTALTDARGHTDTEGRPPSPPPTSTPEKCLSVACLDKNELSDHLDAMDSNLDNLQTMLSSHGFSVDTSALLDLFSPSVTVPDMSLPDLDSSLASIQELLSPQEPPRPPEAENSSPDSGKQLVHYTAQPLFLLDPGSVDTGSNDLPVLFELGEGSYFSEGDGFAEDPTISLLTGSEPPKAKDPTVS
# ETV5, sequence (P41161 whole entry): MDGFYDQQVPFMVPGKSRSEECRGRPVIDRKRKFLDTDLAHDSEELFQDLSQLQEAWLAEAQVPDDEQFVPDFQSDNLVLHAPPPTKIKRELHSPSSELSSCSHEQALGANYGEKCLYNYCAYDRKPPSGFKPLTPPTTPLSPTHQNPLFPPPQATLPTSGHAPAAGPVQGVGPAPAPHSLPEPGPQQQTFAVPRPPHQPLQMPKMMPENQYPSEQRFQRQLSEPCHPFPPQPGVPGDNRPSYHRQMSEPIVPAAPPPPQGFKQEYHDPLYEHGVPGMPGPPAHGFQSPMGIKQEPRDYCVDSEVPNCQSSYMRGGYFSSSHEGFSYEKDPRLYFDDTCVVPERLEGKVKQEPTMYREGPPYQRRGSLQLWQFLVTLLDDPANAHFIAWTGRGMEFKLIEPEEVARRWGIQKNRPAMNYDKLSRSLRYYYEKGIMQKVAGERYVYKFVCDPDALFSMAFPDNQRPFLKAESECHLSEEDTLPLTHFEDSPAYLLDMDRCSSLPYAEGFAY
# CRX, sequence (O43186 whole entry): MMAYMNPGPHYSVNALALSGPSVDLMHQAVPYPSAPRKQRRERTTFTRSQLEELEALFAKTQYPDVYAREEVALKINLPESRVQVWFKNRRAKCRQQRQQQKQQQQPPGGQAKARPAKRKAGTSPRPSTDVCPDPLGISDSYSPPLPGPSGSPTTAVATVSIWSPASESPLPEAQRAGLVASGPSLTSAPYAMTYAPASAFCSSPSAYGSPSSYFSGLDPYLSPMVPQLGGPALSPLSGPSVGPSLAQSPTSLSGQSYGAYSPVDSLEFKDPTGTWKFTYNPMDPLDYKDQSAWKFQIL
sequence,measurement,setting,value
AATGAA,binding signal,FEV,"1.11 fold enrichment (6-mer frequency, TF over GST control)"
same,binding signal,ETV5,"1.16 fold enrichment (6-mer frequency, TF over GST control)"
same,binding signal,HSF1,"1.12 fold enrichment (6-mer frequency, TF over GST control)"
same,binding signal,SPIC,"1.26 fold enrichment (6-mer frequency, TF over GST control)"
same,binding signal,ELF4,"1.2 fold enrichment (6-mer frequency, TF over GST control)"
same,binding signal,ELK4,"1.24 fold enrichment (6-mer frequency, TF over GST control)"
same,binding signal,ETV2,"1.08 fold enrichment (6-mer frequency, TF over GST control)"
same,binding signal,ELF3,"1.24 fold enrichment (6-mer frequency, TF over GST control)"
same,binding signal,CRX,"1.03 fold enrichment (6-mer frequency, TF over GST control)"
same,binding signal,ETV1,"1.17 fold enrichment (6-mer frequency, TF over GST control)"
same,binding signal,ERF,"1.29 fold enrichment (6-mer frequency, TF over GST control)"
same,binding signal,ETV3L,"1.19 fold enrichment (6-mer frequency, TF over GST control)"
same,binding signal,ETS2,"1.15 fold enrichment (6-mer frequency, TF over GST control)"
same,binding signal,SPDEF,"1.04 fold enrichment (6-mer frequency, TF over GST control)"
same,binding signal,ETV7,"1.18 fold enrichment (6-mer frequency, TF over GST control)"
same,binding signal,ELF5,"1.22 fold enrichment (6-mer frequency, TF over GST control)"
same,binding signal,ETV3,"1.17 fold enrichment (6-mer frequency, TF over GST control)"
same,binding signal,ETV6,"1.23 fold enrichment (6-mer frequency, TF over GST control)"
